SMN2 splice up: enhancers of SMN2 splice variant expression; HEK293 SMN2-luciferase splicing reporter, luminescence, 30-36 h; Potency, µM (series often up to 46.1 µM), without a hit: at the highest dose activity change, positive = activation, usual class: activators; 2.8% of 210,000 active; AID 1458; also: % of control where 0% means no effect; nearly all actives have a fitted effect of over 55% in size
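HEK293 cells carry an SMN2 […]–luciferase reporter in which exon 7 inclusion puts luciferase in frame. Cells were plated 10-12 h before compound addition, then incubated 30-36 h at 37C. ONE-Glo luminescence was read; sodium butyrate at 4.5 mM final served as control.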
p53 reactivator: restores transcriptional activity of mutant p53; 0.063% of 320,000 active; AID 504706; H1299 p53-A138V BP100-luciferase reporter, luminescence, 24 h; Potency, µM (series often up to 92.2 µM), without a hit: top-dose activity change, positive = activation, most hits filed as activators; also: % of control where 0% means no effect; nearly all actives have a fitted effect of over 45% in size
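H1299 (p53-null), stable ts p53-A138V + BP100-Luc; 1000 cells/well, Opti-MEM/10% FBS; cpd 4 pt, 1:5; 24 h, 37 deg C, 5% CO2; detection reagent 10 min RT; luminescence.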
ELG1 genotox: induces genotoxicity in HEK293T cells with luciferase-tagged ELG1; AID 504466; 1.3% of 330,000 active; Potency, µM (doses to about 46 µM), inactives show at the top dose activity change, positive = activation, most hits filed as activators; HEK293T ELG1-luciferase reporter, luminescence, 16 h; also: % of control where 0% means no effect; nearly all actives have a fitted effect of over 60% in size
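ELG1-luciferase HEK293T cells, 2,000/well; compound pinned in; 16 hr, 37 °C, 5% CO2; ONE-Glo, 30 min RT; luminescence on CCD imager.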
FLuc modulator: counter-screen for miR-21 project: firefly luciferase inhibitors or activators; P08659; purified FLuc, Km substrates, luminescence inhibition; Potency, µM (series often up to 57.5 µM), for inactives: at the top dose activity change, negative = inhibition, most hits filed as inhibitors; 6.9% of 360,000 active; AID 588342;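 also: plate controls were vehicle for no effect and reference inhibitor for full effect; nearly all actives have a fitted effect of over 55% in size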
Target sequence (P08659 whole entry, looked up): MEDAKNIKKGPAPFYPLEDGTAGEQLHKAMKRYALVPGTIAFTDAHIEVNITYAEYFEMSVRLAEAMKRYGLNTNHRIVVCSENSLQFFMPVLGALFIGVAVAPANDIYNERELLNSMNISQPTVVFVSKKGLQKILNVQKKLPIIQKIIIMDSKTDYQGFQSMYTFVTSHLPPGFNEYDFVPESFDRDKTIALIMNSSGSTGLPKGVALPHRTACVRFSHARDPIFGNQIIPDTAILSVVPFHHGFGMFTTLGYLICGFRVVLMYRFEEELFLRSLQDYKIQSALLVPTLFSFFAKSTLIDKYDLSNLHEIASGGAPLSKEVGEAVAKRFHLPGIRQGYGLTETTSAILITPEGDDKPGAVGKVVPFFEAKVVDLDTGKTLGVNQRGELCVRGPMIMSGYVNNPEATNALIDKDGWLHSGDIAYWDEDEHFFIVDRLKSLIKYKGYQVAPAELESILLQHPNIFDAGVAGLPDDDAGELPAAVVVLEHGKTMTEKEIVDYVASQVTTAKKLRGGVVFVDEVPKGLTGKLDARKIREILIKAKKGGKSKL
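Purified P. pyralis luciferase (10nM final) with 10uM D-luciferin and 10uM ATP (Km levels) in 50mM Tris acetate pH 7.5, 10mM Mg acetate, 0.01% Tween-20, 0.05% BSA; qHTS 6-point titration, ~60 µM downward; luminescence read.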
Rab9 promoter act: activators of Rab9 promoter. Huh7 Rab9 promoter-luciferase reporter, luminescence, 24 h. Potency, µM (titrated, usually from 9.22 µM), inactives show top-dose activation, negative = inhibition, usual class: activators. 2.8% of 320,000 active; also: % of control where 0% means no effect; nearly all actives have a fitted effect of over 60% in size
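Quantitative HTS format; Huh7 Rab9-luciferase reporter cells (1500/well) receive compound 2 h post-plating, incubate 24 h at 37 °C, then get luciferase reagent for 10 min before luminescence reading.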
NPC1 promoter act: activators of NPC1 promoter; 2.4% of 320,000 active; Huh7 NPC1 promoter luciferase reporter, 24 h; Potency, µM (series often up to 9.22 µM), for inactives: top-dose activation, hits mostly activators; also: % of control where 0% means no effect; nearly all actives have a fitted effect of over 60% in size
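Stably transfected Huh7 (NPC1 promoter→luciferase), 1500 cells/well in Opti-MEM + 10% FBS, 2 h settle, then compound 24 h at 37 °C. Luminescence after 10 min with Amplite reagent.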
Starred values were filed as active, the others as inactive; ? = inconclusive; . = no result shown; [ ] = another dose, or the depositor's remark. Most compounds without a hit are left out; they make up all but 7.4% or so of the library. Calls follow the shape of the dose curve; as a rule, active = well fitted curve in the direction sought with a large enough effect; inconclusive = small, poorly fitted or top-dose-only effect, or another doubt; inactive = no such curve, though single readings can be large; an effect the other way counts as inactive or inconclusive. Potency is read from the fitted curve at half-maximal effect.

SMILES | SMN2 splice up | p53 reactivator | ELG1 genotox | FLuc modulator | Rab9 promoter act | NPC1 promoter act
CCC1SC(=NC(=O)c2ccc(Cl)c(Cl)c2)NC1=O (centres undefined) | ? | 19% | ? | 24µM* | 23% | 23%
CC(C)NC(=O)c1cc(-c2ccc(Br)cc2)on1 | 20µM* | ? | ? | 2.7µM* | 1.6µM* | 1.4µM*
O=C(O)c1ccc(Nc2nc3c(s2)CCCC3)cc1 | 0.63µM* | -10% | ? | 0.3µM* | 0.04µM* | -28%
Oc1ccc(N=C/C=C/c2ccc(Br)cc2)cc1-c1nc2ccccc2s1 | -1%[1.84 µM] | ? | ? | 7.6µM* | ? | 3.2µM*
O=C(NNC(=O)c1n[nH]c2ccccc12)c1ccccc1 | . | 3% | -2% | ? | -1% | -14%
O=c1c2ccccc2sn1-c1nccs1 | 6% | -9% | -3% | 8.5µM* | -1% | 1%
O=C(Nc1ccc(N2CCCC2)cc1)c1cccc(Cl)c1 | . | . | 1.2µM* | 0.67µM* | 0.25µM* | 0.32µM*
COc1cccc(C(=O)N/N=C/c2cn[nH]c2-c2ccc(OC)cc2OC)c1 | 5% | -3% | -2% | 15µM* | -2% | -2%
C/C(=N/Nc1nc(C)cc(-c2ccccc2)n1)c1ccco1 | 16% | 26% | -5% | 15µM* | ? | ?
COC(=O)c1sccc1NC(=O)Nc1cccc(C)c1C | . | 1% | 2% | -18% | 3% | 1%
COc1ccc(-c2csc(N3CCSCC3)n2)cc1 | . | 23% | ? | ? | ? | ?
O=C(c1ccc(Cl)c(Cl)c1)c1cnc(Nc2ccccc2)s1 | -4% | 0% | 2% | 6% | 6% | 1%
COc1cccc(/C=N\n2c(C)nnc2C)c1OC | . | 12% | 1% | 1% | 5% | 2%
Cc1cc(N)ccc1-c1cc2ccccc2oc1=O | . | 9% | 9% | ? | 29% | 20%
COc1ccccc1NC(=O)C(=O)NNC(=O)COc1ccc2ccccc2c1 | . | 1% | -2% | -3% | -5% | -1%
O=C1Nc2ccccc2/C1=C/c1cnc(-c2ccccc2)[nH]1 | . | 23% | ? | ? | 4µM* | 2.8µM*
COc1ccc(-c2cn3cccnc3n2)cc1NC(=O)Nc1ccc(Cl)cc1 | . | . | . | 6µM* | . | .
COc1ccc(-n2nc3cc(C)c(NC(=O)c4cccnc4)cc3n2)cc1 | 28% | 28% | ? | 1.1µM* | ? | ?
Cc1ccnc(NC(=O)c2cccc(S(=O)(=O)N3CCOCC3)c2)c1 | . | 2% | ? | 17µM* | 13% | 0%
CC(/C=N/NC(=O)CSc1n[nH]c(=O)[nH]c1=O)=C\c1ccccc1 | . | -1% | -2% | 15µM* | 9% | -3%
COc1ccc(Cl)cc1C(=O)Nc1nnc2n1CCS2 | . | . | . | 0% | . | .
Cc1cc(-c2ccc(N3CCOCC3)cc2)nc2ccccc12 | . | ? | ? | 1.5µM* | ? | ?
O=C(Cc1cccs1)Nc1ccc(F)cc1 | . | 11% | 2% | -17% | 15% | 2%
CCn1nc(C(=O)OCC(=O)c2cc(C)n(Cc3cccs3)c2C)c2ccccc2c1=O | ? | -12% | 18µM* | 3µM* | -3% | -1%
CCCCOc1ccc(C(=O)N(Cc2nc(-c3ccc(Cl)cc3)no2)C(C)C)cc1 | 4% | . | . | -1% | . | .
SMILES | SMN2 splice up | p53 reactivator | ELG1 genotox | FLuc modulator | Rab9 promoter act | NPC1 promoter act
CCOc1ccccc1NC(=O)c1ccc2ccccc2c1 | . | 16% | 0% | 21µM* | ? | ?
O=C(Nc1ccncc1)C1COc2ccccc2O1 (centres undefined) | . | 20% | -4% | -3% | -5% | 1%
CN1CCN(c2ccc(-c3ccnn3C(=O)Nc3cccc(C(F)(F)F)c3)cc2)CC1 | 13µM* | 2% | ? | 21µM* | 23%[1.84 µM] | 3.5µM*
COc1ccccc1C(=O)Nc1nc(-c2ccc3c(c2)OCCO3)cs1 | -40% | -2% | -3% | ? | 4% | -7%
COc1ccc(/C=C2\CCc3ccccc3C2=O)cc1O | . | ? | 3.7µM* | 0.34µM* | 3% | -2%
CCCCS(=O)(=O)N1C2=NC(C(=O)OC)=C(C(=O)OC)[C@@H]3Nc4ccccc4[C@]23C[C@H]1C(=O)OC | 0%[9.22 µM] | . | . | . | . | .
CN(C)S(=O)(=O)c1ccc(NC(=O)c2ccc3ncsc3c2)cc1 | . | 3% | ? | ? | 15% | 24%
Cc1ccnc(NC(=O)c2ccc3c(c2)NC(=O)C(C)S3)c1 (centres undefined) | . | 33% | ? | 1.9µM* | 0.63µM* | 0.71µM*
O=c1[nH]c2ccccc2nc1-c1ccc(Cl)cc1 | . | 22% | ? | ? | 2.8µM* | ?
COC(=O)C1CCN(c2csc3ccc(Cl)cc3c2=O)CC1 | . | . | . | 7.6µM* | . | .
CCC(C)(C)C(=O)O[C@@H]1C[C@H](C)C=C2C=C[C@H](C)[C@@H](CC[C@H]3C[C@@H](O)CC(=O)O3)[C@H]21 | -16%[20.6 µM] | . | . | . | . | .
CCCCCn1c(-c2ccco2)nc2nc3ccccc3nc21 | 8% | -11% | -26% | ? | 2% | -2%
Cc1ccc(NC(=O)Nc2ccc3c(c2)N(C)C(=O)CS3)nc1 | ? | 1% | 9% | -3% | 4% | 0%
CCc1nnc(NC(=O)c2cccc(NC(=O)C(C)C)c2)s1 | 16µM* | 6% | 29% | ? | ? | ?
COc1cc(C)c2c(=O)cc(-c3ccccc3)oc2c1 | 11µM* | . | . | . | . | .
O=C(Nc1ccc(OCc2ccccc2Cl)cc1)c1cccnc1 | . | -115% | 2% | ? | 1% | -3%
CC(C)(C)NC(=O)CSc1nc2ccc(Nc3nc(N4CCOCC4)nc(N4CCOCC4)n3)cc2s1 | -49% | -7% | -18% | -16% | -12% | -4%
CC(=O)N1N=C(c2ccc(C)cc2)CC1c1ccc2c(c1)OCO2 (centres undefined) | . | 17% | ? | 15µM* | ? | 2.8µM*
C/C(=N\NC(=O)c1cc(C(C)C)[nH]n1)c1ccncc1 | . | 18% | 9% | ? | ? | ?
O=C(COc1cc(Cl)c(Cl)cc1Cl)NC(=O)Nc1ccc2c(c1)OCCO2 | 18µM* | ? | ? | 21µM* | ? | ?
O=C(Nc1ccc(Br)cc1)N1CCCCCC1 | . | 27% | ? | 11µM* | 2.2µM* | ?
O=C(CCCl)N1CCN(c2nc(-c3ccccc3)cs2)CC1 | . | -7% | 14% | 15µM* | ? | ?
Cc1ccc(OCCSc2nc3ccc(NC(=O)c4cccs4)cc3s2)cc1 | . | . | . | -6% | . | .
